Rows were chosen to be rich in hits. Some 8.1% of all compounds tested hit in one or more screens of this group.
KB-V1 cytotox – KB-V1 MDR subline cytotoxicity. 3.4% of 400,000 active. Potency, µM (doses to about 46.1 µM), hits mostly cytotoxic. KB-V1 MDR cells viability, CellTiter-Glo, 72 h. AID 1347076; further: on the % scale 0 is the no-effect control and ±100 the full control effect; nearly all actives have a fitted effect of over 60% in size
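In this primary screen, KB-V1 cells overexpressing P-gp are incubated with library compounds (lowest to highest concentration) for 72 h at 37 degrees C before a luminescent ATP viability read.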
ELG1 DNA repair – blocks ELG1-dependent DNA repair in HEK293T cells. HEK293T ELG1-luciferase reporter, luminescence, 16 h; DNA damage induced by 5-fluorouridine. Potency, µM (series often up to 46.1 µM), without a hit: top-dose activity change, negative = inhibition, hits mostly inhibitors. 2.3% of 330,000 active; further: on the % scale 0 is the no-effect control and ±100 the full control effect; nearly all actives have a fitted effect of over 55% in size
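HEK293T cells expressing luciferase-tagged ELG1 (2,000/well) received 5-Fluorouridine plus compound or DMSO for 16 hr at 37 °C. Luciferase was read by ONE-Glo luminescence after 30 min at room temperature.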
KB-3-1 cytotox – KB-3-1 parental cell cytotoxicity; KB-3-1 viability, CellTiter-Glo ATP luminescence, 72 h; Potency, µM (doses to about 46.1 µM), hits mostly cytotoxic; 1.4% of 400,000 active; AID 1347075; further: on the % scale 0 is the no-effect control and ±100 the full control effect; nearly all actives have a fitted effect of over 60% in size
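Parental KB-3-1 viability, qHTS format: 72 h compound exposure, 37 °C; CellTiter-Glo; media-only wells and DMSO plates as controls; concentration-effect fits on corrected data.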
SW480 rerep – inducers of DNA re-replication in SW480 colon cancer cells; 1.8% of 340,000 active; SW480 DNA re-replication, Hoechst DNA content imaging, 48 h; Potency, µM (highest dose often 46.1 µM), without a hit: top-dose re-replication activation, actives largely listed as activators; further: % of control where 0% means no effect; nearly all actives have a fitted effect of over 55% in size
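SW480 cells exposed to compounds for 48 hr at 37 C, 5% CO2, then Hoechst-stained 40 min. Nuclear DNA content imaged by fluorescence scanning (405 nm excitation, 500-530 nm emission); re-replication scored as increased high-intensity nuclei.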
MCF10A rerep – induces DNA re-replication in MCF 10a normal breast cells; MCF 10A DNA re-replication, Hoechst nuclear intensity, 48 h; Potency, µM (highest dose often 46.1 µM), without a hit: at the top dose activity, positive = re-replication, actives largely listed as activators; 2.9% of 350,000 active; further: % of control where 0% means no effect; nearly all actives have a fitted effect of over 50% in size
* hit, by the source's call; i = inactive; u = inconclusive; x = no result shown; [ ] = dose if it differs, or a comment. The call rests on the fitted dose curve; in most records, active means well fitted curve in the direction sought with a large enough effect; inconclusive means small, poorly fitted or top-dose-only effect, or another doubt; inactive means no such curve, though single readings can be large; an effect the other way counts as inactive or inconclusive. Potency means the concentration at half of the fitted maximal effect.

SMILES | KB-V1 cytotox | ELG1 DNA repair | KB-3-1 cytotox | SW480 rerep | MCF10A rerep
CC(=O)O[C@]1(C(C)=O)CC[C@H]2[C@@H]3C=CC4=CC(=O)C=C[C@]4(C)[C@H]3CC[C@@]21C | 13µM* | 0% | u | 1% | u
COc1ccc(OC)c(NC(=O)c2nnn(Cc3ccc(Br)cc3F)c2N)c1 | i | 21µM* | u | 0% | 0%
COc1ccc(N2CCN(C(=S)Nc3ccccc3)CC2)cc1 | i | 1% | i | -4% | u
CN(C)c1ccc(/C=C(\Cl)c2nc3ccccc3s2)cc1 | u | u | i | u | 7.3µM*
COc1cc(S(=O)(=O)N2CCOCC2)ccc1NC(=O)COC(=O)CC12CC3CC(CC(C3)C1)C2 | u | 18µM* | i | 1% | 13%
O=C(CN(C(=O)CNC(=O)c1cccs1)c1ccc2c(c1)OCCO2)NC1CCCC1 | i | -2% | i | 0% | 1%
O=C(NCCc1cnc[nH]1)c1cccs1 | i | 24% | i | -14% | -4%
COc1ccc(OCC(O)CNC(=O)c2ccc(Br)cc2)cc1 (stereo not drawn) | 4.1µM* | -16% | i | -1% | 0%
N#CC1=C(N)C(C#N)(C#N)C(c2cccnc2)C2CC(c3ccccc3)CC=C12 (stereo not drawn) | u | u | i | 11% | u
Cc1ccc(NC(=O)c2ccco2)c(NC(=O)COc2ccccc2)c1 | i | -5% | i | -43% | -21%
CCOC(=O)C1=C(C)N2C(=C(C#N)[C@@H]1c1ccc(C(=O)OC)cc1)SC[C@@]2(O)C(C)(C)C | u | u | i | u | 21µM*
COc1ccc(CC(N)c2csc(Nc3nccc(C(F)(F)F)n3)n2)cc1 (stereo not drawn) | i | x | i | x | x
Cc1ccc(-n2nnnc2SCC(=O)NNC(=O)c2ccco2)c(C)c1 | i | 1% | i | -15% | 21µM*
O=C(Nc1cccn(Cc2ccc(F)cc2)c1=O)NC1CCCCC1 | i | -19% | i | -1% | 20%
NC(=O)NCC(=O)N1CCC(C(O)(c2ccccc2)c2ccccc2)CC1 | u | 4% | i | u | -1%
O=C(N/N=C/c1ccc([N+](=O)[O-])cc1)c1cc(C2CC2)nc2ccccc12 | i | u | u | u | u
Cc1ccc(C)c(-c2cc(C(=O)Nc3sc(C)c(C)c3C(N)=O)c3ccccc3n2)c1 | 4.1µM* | 18µM* | u | 22% | u
O=C1CSC(c2ccc([N+](=O)[O-])cc2)N1c1ccccc1F (stereo not drawn) | i | 6% | i | -15% | -5%
Cc1ccc(N=Nc2c(N)[nH]n3c(=O)cc(C)nc23)cc1 | 23µM* | 11% | 18µM* | -15% | u
N=c1oc2ccccc2cc1-c1nc(-c2ccccc2)cs1 | 23µM* | u | i | 13µM* | 10µM*
COc1cccc(CNC(=O)c2cc(COc3c(F)cccc3F)on2)c1 | i | 1% | i | -9% | -4%
COc1cccc(-c2nnc3sc(CN4CCCCC4)cn23)c1 | i | x | 2.6µM* | x | x
O=C(C1CCCCC1)N1CCCC(c2nc(-c3ccc(F)cc3)no2)C1 (stereo not drawn) | 21µM* | 0% | i | -4% | 26%
COC(=O)c1[nH]c2c(c1C)C(=O)CC(c1ccccc1)C2 (stereo not drawn) | 0.58µM* | 5% | 1.3µM* | 17% | 13%
CC(Oc1ccccc1)C(=O)NNC(=O)c1cccs1 (stereo not drawn) | i | -2% | i | -3% | 5%
COc1ccc(CNC(=O)c2cc(S(=O)(=O)N3CCCCC3)ccc2N2CCOCC2)cc1OC | 23µM* | x | i | 11% | 11%
Cc1ccc(C(=O)N(Cc2ccccc2)C(C)(C)C)cc1C | i | 4% | i | -3% | 23µM*
CC(C)C(NC(=O)OCc1ccccc1)C(=O)OCC(=O)N1CCCCC1 (stereo not drawn) | u | u | i | -3% | 6%
